In PubChem BioAssay AID720504 (National Center for Advancing Translational Sciences (NCATS), 2013):
In all, about 360,000 compounds went through this assay and about 10,000 (2.8%) were called active. Another 4% or so got no clear call; they are omitted. The sample holds actives, similar compounds and a random draw of the others, so the mix is not that of the screen. A number with no mark means an inactive call. The call rests on the fitted dose curve; in most records, active means well fitted inhibition curve with a large enough effect; inconclusive means small, poorly fitted or top-dose-only effect; inactive means flat fitted curve, though single readings scatter.

biological target: Serine/threonine-protein kinase PLK1 (Homo sapiens) (UniProt P53350); assay: qHTS for Inhibitors of PLK1-PDB (polo-like kinase 1 - polo-box domain): Primary Screen; details: Plk1 PBD binding of FITC phosphopeptide, fluorescence polarization; further: nearly all actives have a fitted effect of over 65% in size; on max response, negative = inhibition: series mostly up to about 57 µM
On the % scale 0 is the no-effect control and ±100 the full control effect; potency means the concentration at half of the fitted maximal effect.

Serine/threonine-protein kinase PLK1 (Homo sapiens), sequence (P53350 whole entry, looked up, the tested form may be a part): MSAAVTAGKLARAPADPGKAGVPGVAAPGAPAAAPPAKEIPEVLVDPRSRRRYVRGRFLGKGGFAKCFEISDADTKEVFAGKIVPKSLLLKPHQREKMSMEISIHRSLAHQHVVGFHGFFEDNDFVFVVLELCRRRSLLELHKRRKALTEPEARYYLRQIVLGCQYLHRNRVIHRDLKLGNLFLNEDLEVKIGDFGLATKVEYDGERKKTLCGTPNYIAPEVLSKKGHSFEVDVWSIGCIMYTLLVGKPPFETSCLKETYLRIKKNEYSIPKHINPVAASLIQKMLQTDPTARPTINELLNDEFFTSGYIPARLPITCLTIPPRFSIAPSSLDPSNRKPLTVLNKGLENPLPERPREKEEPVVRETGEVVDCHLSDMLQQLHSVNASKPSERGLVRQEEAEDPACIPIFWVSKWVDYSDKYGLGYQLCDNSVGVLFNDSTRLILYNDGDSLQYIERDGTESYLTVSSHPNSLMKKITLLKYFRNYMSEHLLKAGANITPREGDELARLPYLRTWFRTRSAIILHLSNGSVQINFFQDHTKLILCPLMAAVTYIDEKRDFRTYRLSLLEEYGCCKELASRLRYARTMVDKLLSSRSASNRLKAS

Row | SMILES | max response, negative = inhibition [%] | Potency
1 | CC(C)c1cccc(C(C)C)c1Nc1cn[nH]c1 | 3.35 | –
2 | Cc1cccc(S(=O)(=O)N(C)C[C@H]2OCc3cnnn3CCCC(=O)N([C@@H](C)CO)C[C@H]2C)c1 | -16.9 | –
3 | COc1ccccc1N1CC(C(=O)Nc2nnc(SCC(=O)NC(C)C)s2)CC1=O (stereo unspecified) | -26.4 | –
4 | CC1(C)OC(=O)C2=C(CC(c3ccccc3)OC2CCc2ccccc2)O1 (stereo unspecified) | -6.04 | –
5 | Cc1ccc(C(=O)Nc2c(C#N)c(C)c(C)n2Cc2ccccc2)cc1 | -3.45 | –
6 | CC1(C(=O)NS(=O)(=O)c2ccccc2)CCN1C(=O)C/C=C/c1ccccc1 (stereo unspecified) | -21.1 | –
7 | OCCC#Cc1ccc(N2C(c3ccsc3)=Cc3ccc(F)cc3C2c2c[nH]c3ccccc23)cc1 (stereo unspecified) | -1.41 | –
8 | CSc1ncnc2c1ncn2CCCNCC(C)c1ccccc1 (stereo unspecified) | 1.77 | –
9 | Cc1ccc(-c2ccc(/C=C(\C#N)C(N)=S)o2)c([N+](=O)[O-])c1 | – | 26.7 µM (active)
10 | CCOC(=O)[C@]12CCCC=C1N(CCC1=CCCCC1)C(=O)[C@H](CC(=O)NCCCCc1ccccc1)C2 | -2.05 | –
11 | Cc1ccc2[nH]cc(CCCN3C(=O)c4ccccc4C3=O)c2c1 | – | 29.9 µM (active)
12 | CC(C)N1C(=O)c2ccccc2NC(=O)C1C(=O)NCc1cccs1 (stereo unspecified) | -1.29 | –
13 | c1ccc(COc2nsnc2N2CCOCC2)cc1 | – | 26.7 µM (active)
14 | COc1ccccc1-n1c(SCC(=O)Nc2ccc(Cl)cc2)nc(O)c(Cc2ccccc2)c1=O | -10.5 | –
15 | CCOC(=O)[C@]12CCCC=C1N(CCC1=CCCCC1)C(=O)[C@H](CC(=O)NCCCOC)C2 | 2.46 | –
16 | COc1ccc(Nc2cc(=O)oc3ccccc23)cc1 | -6.94 | –
17 | Cc1ccc(Sc2ccc(NC(=O)c3ccc(F)cc3)cc2C#N)cc1 | -2.21 | –
18 | O=C(Nc1ccc2c(c1)CCC2)c1cccc(S(=O)(=O)Nc2ccccc2Cl)c1 | -7.42 | –
19 | CN(C)S(=O)(=O)c1ccc2oc(SCC(=O)Nc3ccccc3F)nc2c1 | -21.2 | –
20 | CC(Sc1nnnn1C)C(=O)NC(=O)NC1CCCCC1 (stereo unspecified) | -1.5 | –
21 | Cc1ccnc(NS(=O)(=O)c2ccc(NC(=O)c3ccc(S(=O)(=O)N(C)C)cc3)cc2)n1 | – | 26.7 µM (active)
22 | CNc1cncc(-c2cccc(C(=O)N3CCOCC3)c2)n1 | -3.85 | –
23 | CCOC(=O)C1C(C)C(C(C)(C)C)N(S(=O)(=O)c2ccc(C)cc2)C1c1ccccc1 (stereo unspecified) | -10.1 | –

Row | SMILES | max response, negative = inhibition [%] | Potency
24 | COCCNC(=O)Nc1ccc2nc(-c3ccco3)c(-c3ccco3)nc2c1 | – | 21.2 µM (active)
25 | Cc1ccc(Cc2c(-c3ccccc3)nc3ccc(Cl)cn23)cc1 | -1.42 | –
26 | CC(C)Nc1nc(NCCOc2ccccc2Cl)c2sccc2n1 | 4.77 | –
27 | COc1ccc(C2CC(c3ccccc3)=NN2C(=O)COC(=O)COc2ccccc2)cc1 (stereo unspecified) | -2.07 | –
28 | CN(C)/C=C1\C=C(c2ccccc2)OC1=O | -6 | –
29 | CCC(=O)N1Cc2cc(C(=O)NCc3cccc(F)c3)nc(-c3cccc(C4=CCCC4)c3)c2[C@H]1CCO | -10.3 | –
30 | Cc1[nH]c2ccccc2c1C(=O)c1cc([C@H](NC(=O)OC(C)(C)C)C(C)C)sc1N | -13.9 | –
31 | Cc1sc(NC(=O)C2C3CCC(O3)C2C(=O)O)c(C(=O)OC(C)C)c1-c1ccc(Cl)cc1 (stereo unspecified) | – | 7.52 µM (active)
32 | Cc1cc(/C=C2/C(=N)N3C(=NC2=O)SN=C3S(C)(=O)=O)c(C)n1-c1ccccc1 | – | 26.7 µM (active)
33 | COC(=O)c1cccc(-n2[nH]nnc2=S)c1 | – | 23.8 µM (active)
34 | O=C(Nn1c(SCc2ccc([N+](=O)[O-])cc2)nc2ccccc2c1=O)c1ccc(F)cc1 | -14.4 | –
35 | C=CCN1CCN(c2ccncc2S(=O)(=O)N2CCN(C)CC2)CC1 | -10.5 | –
36 | CCCc1ccc(-c2c(C)sc(NC(=O)c3ccnn3C)c2C#N)cc1 | – | 10.6 µM (active)
37 | O=[N+]([O-])c1cccc(/C([O-])=C(/C(=S)Nc2ccccc2F)[n+]2ccccc2)c1 | -15 | –
38 | O=C(NCc1ccccc1Cl)c1csc([C@@H]2O[C@H](CO)[C@@H](O)[C@H]2O)n1 | -2.33 | –
39 | Cc1ccc(N2CC(C(=O)Nc3ccc(S(=O)(=O)N4CCCC4)cc3)CC2=O)cc1C (stereo unspecified) | -12.9 | –
40 | CN1CCN(c2ccc(NC(=O)c3ccc4c(c3)[nH]c(=O)n4Cc3ccc(F)cc3)cc2)CC1 | -2.57 | –
41 | CCCCn1c(SCC(=O)NCCc2ccc(OC)c(OC)c2)nc2c1c(=O)n(C)c(=O)n2C | -1.04 | –
42 | COC(=O)CNC(=O)c1ccc(OC2CCN(C(=O)C3CC3)CC2)cc1 | -1.29 | –
43 | CC[C@@H]1CC2=C(C(=O)OC(C)(C)O2)[C@@H](CC)O1 | 0.545 | –
44 | O=C(c1ccc[nH]c1=S)N1CCN(S(=O)(=O)c2ccc(Br)cc2Cl)CC1 | – | 26.7 µM (active)
45 | O=[N+]([O-])c1ccc(N2CCSCC2)cc1O | 2.23 | –
46 | Cc1cccc(C)c1NC(=O)C(c1ccc(C(F)(F)F)cc1)n1c(=O)c(-c2ccco2)nc2ccccc21 (stereo unspecified) | -16.2 | –

Row | SMILES | max response, negative = inhibition [%] | Potency
47 | CCNC(=O)c1cnn(-c2ccccc2)c1-c1ccccc1 | -11.7 | –
48 | Cc1cc(C)c2c(=O)n3c(nc2c1)C(CC(C)C)NC(=O)c1cc2ccccc2cc1-3 (stereo unspecified) | 1.09 | –
49 | CCOc1ccc(S(=O)(=O)N2CCN(C(=S)NCC3CCCO3)CC2)cc1 (stereo unspecified) | 1.52 | –
50 | COc1ccc(CNC(=O)COC(=O)C(CCSC)N2C(=O)c3ccccc3C2=O)cc1 (stereo unspecified) | -13.1 | –
51 | CC1CCN(C(=S)c2cccc(O)c2)CC1 | – | 18.9 µM (active)
52 | CN[C@H]1C[C@H]2c3cc(Oc4ccccc4C)ccc3CCN2C(=O)[C@H]1[C@H](C)O | 0.731 | –
53 | CCC(=O)Nc1ccc(Nc2nc(Cl)nc(Nc3ccc(NC(=O)CC)cc3)n2)cc1 | -16.7 | –
54 | Cc1ccc(S(=O)(=O)NN=C2CC(C)(C)CC(=O)C2(C)C)cc1 | -5.23 | –
55 | CN(C)c1ccc(C(=S)N2CCN(C(=S)Nc3ccc(Cl)cc3)CC2)cc1 | – | 6.7 µM (active)
56 | CC1(C(=O)NCc2ccc(F)c(F)c2)Cc2c(-c3ccc4c(c3)OCO4)ccnc2O1 (stereo unspecified) | 5.1 | –
57 | Cc1nc(C(F)(F)F)ccc1C(=O)N1CCC1(C)C(=O)NS(=O)(=O)c1ccccc1 (stereo unspecified) | -4.71 | –
58 | CCc1ccc(NC(=O)Cn2ncn3c(cc4ccccc43)c2=O)cc1 | – | 15 µM (active)
59 | COc1ccc(C(CNC(=O)CSc2ccccc2)N2CCOCC2)cc1 (stereo unspecified) | -29.4 | –
60 | CCN(CC)S(=O)(=O)c1ccc(N(C)Cc2ccc(C(F)(F)F)cc2)nc1 | – | 29.9 µM (active)
61 | C=CCn1c(SCCOc2ccc(OC)cc2)nnc1C(NC(=O)c1ccc(OC)cc1)C(C)C (stereo unspecified) | -13.7 | –
62 | CCOc1ccccc1N1CCN(C(=S)Nc2ccc(S(N)(=O)=O)cc2)CC1 | -0.318 | –
63 | COc1ccc(NC(=O)N(C)C[C@H]2Oc3ccc(NC(=O)C4CC4)cc3C(=O)N([C@H](C)CO)C[C@@H]2C)cc1 | -15.8 | –
64 | O=C(Oc1cccc(C(=S)N2CCOCC2)c1)c1cccc(Cl)c1 | -12.2 | –
65 | CC(=O)Nc1cccc(Nc2ccc(C#N)cc2)c1 | 0.998 | –
66 | CC(C)[C@@H](NC(=O)OC(C)(C)C)C(=O)NCC1CCC(C(=O)N[C@@H](Cc2ccccc2)C(=O)O)CC1 (stereo partly specified) | 3.75 | –
67 | CCOC(=O)C1(CCOC)CCN(Cc2ccc(C(=O)OC)cc2)CC1 | -4.26 | –
68 | O=C(Nc1ccccc1)c1cc2ccccc2[nH]1 | 0 | –
69 | Cc1ccnc(-n2sc3ccccc3c2=O)n1 | – | 3.77 µM (active)

Row | SMILES | max response, negative = inhibition [%] | Potency
70 | Cc1[nH]c2ccccc2c1C(=O)C(=O)NCc1nnnn1-c1cccc(F)c1 | -8.15 | –
71 | Cc1ccc([C@H]2N[C@]3(CCCN(Cc4ccccc4)C3=O)[C@H]3C(=O)N(Cc4ccccc4)C(=O)[C@@H]23)cc1 | 5.77 | –
72 | O=C(NCc1ccccc1)C1c2ccccc2OCC(=O)N1C1CC1 (stereo unspecified) | 2.78 | –
73 | CC(=O)Nc1ccc(-c2ccnc3c2CC(C(=O)NC(C)C)O3)cc1 (stereo unspecified) | -3.44 | –
74 | CCc1ccccc1NC(=O)CSc1nnc([C@@H](NC(=O)OC(C)(C)C)C(C)CC)o1 (stereo partly specified) | -15.7 | –
75 | COc1ccc(CNC(=O)COC(=O)C2=Cc3ccccc3OC2)cc1 | – | 13.4 µM (active)
76 | CC1(Oc2ccc(Cl)cc2)CCN(Cc2csc3ccccc23)C1 (stereo unspecified) | -4.39 | –
77 | CCCn1c(=S)[nH]c2ccc(C(F)(F)F)cc21 | – | 10.6 µM (active)
78 | COC(=O)c1nc(NC(=O)c2ccc(C(C)(C)C)cc2)n[nH]1 | – | 3.77 µM (active)
79 | Cc1ccccc1S(=O)(=O)Cc1ccc(C(=O)NCCN2CCCCC2C)o1 (stereo unspecified) | 1.66 | –
80 | CCCCCc1c(Cc2ccccc2)ncn1CCc1ccccc1OC | -12.9 | –
81 | COc1ccc(NC(=O)ON=C2c3ccccc3-c3ccccc32)cc1 | -8.43 | –
82 | COC(=O)c1ccc(/C=N/N2C(C)CCCC2C)cc1 (stereo unspecified) | -11.6 | –
83 | N#Cc1cccc(CN2CCC(=O)N(CCO)CC2)c1 | -6.69 | –
84 | C[C@H]1CN([C@@H](C)CO)C(=O)CCCn2cc(nn2)CO[C@@H]1CN(C)C(=O)Nc1ccccc1 | -14 | –
85 | CCc1ccc(-n2c(=S)sc3c(=O)n(-c4ccccc4OC)c(=S)[nH]c32)cc1 | – | 11.9 µM (active)
86 | CSc1ncccc1C(=O)N1CCCC(Nc2ccc(F)c(F)c2)C1 (stereo unspecified) | -2.74 | –
87 | CSc1ccccc1NC(=O)CN(C)CC(=O)Nc1ccc(Cl)cc1[N+](=O)[O-] | -4.66 | –
88 | NC(=O)C1(N2CCCC2)CCN(Cc2ccccc2)CC1 | -7.37 | –
89 | COc1ccc(CC(=O)NCC(=O)N/N=C/c2cc(Br)ccc2OC)cc1 | 0.444 | –
90 | CCc1nc2c(OCc3ccc(C(F)(F)F)cc3)cccn2c1N(C)C(=O)CC(C)C | 0.499 | –
91 | CCOc1cc(C(=O)OCC(=O)Nc2cccc(C)c2)ccc1OCC(=O)N1CCOCC1 | -7.2 | –
